± gives the standard deviation of the averaged measurements. Of roughly 6,500 targets only a part is listed; those with the largest changes were picked by preference.
These targets were tested with Nc1ncnc2c1ncn2[C@@H]1O[C@H](COP(=O)(O)OP(=O)(O)OP(=O)(O)O)[C@@H](O)[C@H]1O [adenosine triphosphate] (assay: NP40-soluble protein abundance relative to vehicle (solubility fold change) (ratio); higher = more soluble protein in presence of ATP). Details: concentration: 4mM.
Procedure, shortened: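 In three independent experiments, Jurkat crude lysate made by Dounce homogenisation was treated for 10 min at room temperature and then 3 min at 37 °C with eight concentrations ranging from 0.1 to 10 mM. It was then solubilised with 0.8% NP40 plus benzonase for 60 min at 4 °C and ultracentrifuged. The supernatant was TMT-labelled for LC-MS/MS, and each value is the fold change against the detergent-processed vehicle for the same replicate, using vsn-normalised intensities.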
Chain of UniProt Q76I76 (Q76I76 whole entry, one chain of several): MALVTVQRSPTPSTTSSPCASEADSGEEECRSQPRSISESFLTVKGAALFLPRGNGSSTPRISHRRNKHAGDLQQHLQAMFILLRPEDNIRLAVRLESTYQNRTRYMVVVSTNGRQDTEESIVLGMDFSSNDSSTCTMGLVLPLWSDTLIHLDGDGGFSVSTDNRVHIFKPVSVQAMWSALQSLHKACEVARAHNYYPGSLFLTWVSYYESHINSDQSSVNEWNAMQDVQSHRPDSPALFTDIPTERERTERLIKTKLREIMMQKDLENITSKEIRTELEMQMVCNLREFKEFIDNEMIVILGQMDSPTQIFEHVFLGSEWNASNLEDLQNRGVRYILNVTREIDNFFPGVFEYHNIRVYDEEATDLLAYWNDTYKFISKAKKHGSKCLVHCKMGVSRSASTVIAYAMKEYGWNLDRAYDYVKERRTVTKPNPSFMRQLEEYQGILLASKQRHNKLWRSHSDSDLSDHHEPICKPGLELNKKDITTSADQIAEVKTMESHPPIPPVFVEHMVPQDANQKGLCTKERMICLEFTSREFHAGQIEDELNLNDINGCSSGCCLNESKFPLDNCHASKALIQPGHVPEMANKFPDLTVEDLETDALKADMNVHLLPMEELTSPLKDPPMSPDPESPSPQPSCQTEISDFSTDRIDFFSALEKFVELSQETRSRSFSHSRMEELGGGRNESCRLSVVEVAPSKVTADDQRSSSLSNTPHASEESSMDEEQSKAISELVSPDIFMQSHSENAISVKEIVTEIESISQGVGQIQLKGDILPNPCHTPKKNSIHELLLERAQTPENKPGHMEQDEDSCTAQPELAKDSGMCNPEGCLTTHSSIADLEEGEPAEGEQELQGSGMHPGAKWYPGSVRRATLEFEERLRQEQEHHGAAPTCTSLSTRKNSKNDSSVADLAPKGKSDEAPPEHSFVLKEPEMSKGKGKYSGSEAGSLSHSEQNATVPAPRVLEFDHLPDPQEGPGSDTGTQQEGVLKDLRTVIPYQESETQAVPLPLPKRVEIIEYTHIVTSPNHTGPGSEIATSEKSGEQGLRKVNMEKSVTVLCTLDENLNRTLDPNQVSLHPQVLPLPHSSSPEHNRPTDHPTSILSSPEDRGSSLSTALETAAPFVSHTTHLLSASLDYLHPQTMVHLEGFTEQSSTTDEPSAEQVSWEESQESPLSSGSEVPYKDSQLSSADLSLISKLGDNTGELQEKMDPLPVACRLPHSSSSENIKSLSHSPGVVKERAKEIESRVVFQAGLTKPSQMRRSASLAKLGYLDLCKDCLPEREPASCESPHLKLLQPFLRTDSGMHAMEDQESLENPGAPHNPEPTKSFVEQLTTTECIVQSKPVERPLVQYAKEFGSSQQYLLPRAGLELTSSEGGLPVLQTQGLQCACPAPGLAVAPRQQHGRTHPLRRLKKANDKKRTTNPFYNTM
Chain of UniProt Q8IVV7 (Q8IVV7 whole entry, one chain of several): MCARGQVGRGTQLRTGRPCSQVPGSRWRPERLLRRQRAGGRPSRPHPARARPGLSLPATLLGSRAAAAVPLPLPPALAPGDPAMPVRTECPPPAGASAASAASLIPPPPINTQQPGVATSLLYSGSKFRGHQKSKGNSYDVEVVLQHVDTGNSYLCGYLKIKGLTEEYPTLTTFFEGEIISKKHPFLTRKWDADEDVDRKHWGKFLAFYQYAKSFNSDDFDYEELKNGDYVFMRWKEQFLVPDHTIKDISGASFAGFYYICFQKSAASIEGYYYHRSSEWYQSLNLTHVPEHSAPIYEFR
Chain of UniProt O00232 (O00232 whole entry): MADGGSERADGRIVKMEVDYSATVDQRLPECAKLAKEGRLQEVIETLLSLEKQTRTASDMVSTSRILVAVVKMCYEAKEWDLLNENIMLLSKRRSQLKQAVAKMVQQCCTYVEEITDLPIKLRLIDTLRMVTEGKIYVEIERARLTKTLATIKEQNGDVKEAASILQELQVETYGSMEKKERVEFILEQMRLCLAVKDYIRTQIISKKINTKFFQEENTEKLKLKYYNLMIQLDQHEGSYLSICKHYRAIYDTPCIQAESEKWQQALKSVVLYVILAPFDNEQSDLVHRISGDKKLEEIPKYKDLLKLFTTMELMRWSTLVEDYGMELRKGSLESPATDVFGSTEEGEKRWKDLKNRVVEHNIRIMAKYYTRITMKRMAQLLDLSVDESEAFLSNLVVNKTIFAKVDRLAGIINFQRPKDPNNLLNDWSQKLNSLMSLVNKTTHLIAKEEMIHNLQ
Chain of UniProt P78549 (P78549 whole entry, one chain of several): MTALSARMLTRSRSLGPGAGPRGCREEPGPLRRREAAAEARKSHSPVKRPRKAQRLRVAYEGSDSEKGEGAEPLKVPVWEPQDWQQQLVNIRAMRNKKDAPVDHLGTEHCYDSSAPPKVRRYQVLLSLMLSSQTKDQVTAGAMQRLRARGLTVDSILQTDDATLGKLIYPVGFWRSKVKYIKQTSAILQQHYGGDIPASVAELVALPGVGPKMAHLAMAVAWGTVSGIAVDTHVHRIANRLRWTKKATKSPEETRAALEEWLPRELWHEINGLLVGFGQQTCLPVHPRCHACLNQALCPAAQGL
Chain of UniProt Q9BRQ6 (Q9BRQ6 whole entry, one chain of several): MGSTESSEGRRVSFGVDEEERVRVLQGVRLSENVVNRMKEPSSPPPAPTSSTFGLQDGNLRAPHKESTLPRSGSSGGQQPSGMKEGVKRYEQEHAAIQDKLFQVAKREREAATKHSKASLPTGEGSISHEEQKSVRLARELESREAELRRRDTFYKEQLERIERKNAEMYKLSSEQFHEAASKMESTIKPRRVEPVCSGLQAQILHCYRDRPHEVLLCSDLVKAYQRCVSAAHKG
Chain of UniProt Q9BXS9 (Q9BXS9 whole entry, one chain of several): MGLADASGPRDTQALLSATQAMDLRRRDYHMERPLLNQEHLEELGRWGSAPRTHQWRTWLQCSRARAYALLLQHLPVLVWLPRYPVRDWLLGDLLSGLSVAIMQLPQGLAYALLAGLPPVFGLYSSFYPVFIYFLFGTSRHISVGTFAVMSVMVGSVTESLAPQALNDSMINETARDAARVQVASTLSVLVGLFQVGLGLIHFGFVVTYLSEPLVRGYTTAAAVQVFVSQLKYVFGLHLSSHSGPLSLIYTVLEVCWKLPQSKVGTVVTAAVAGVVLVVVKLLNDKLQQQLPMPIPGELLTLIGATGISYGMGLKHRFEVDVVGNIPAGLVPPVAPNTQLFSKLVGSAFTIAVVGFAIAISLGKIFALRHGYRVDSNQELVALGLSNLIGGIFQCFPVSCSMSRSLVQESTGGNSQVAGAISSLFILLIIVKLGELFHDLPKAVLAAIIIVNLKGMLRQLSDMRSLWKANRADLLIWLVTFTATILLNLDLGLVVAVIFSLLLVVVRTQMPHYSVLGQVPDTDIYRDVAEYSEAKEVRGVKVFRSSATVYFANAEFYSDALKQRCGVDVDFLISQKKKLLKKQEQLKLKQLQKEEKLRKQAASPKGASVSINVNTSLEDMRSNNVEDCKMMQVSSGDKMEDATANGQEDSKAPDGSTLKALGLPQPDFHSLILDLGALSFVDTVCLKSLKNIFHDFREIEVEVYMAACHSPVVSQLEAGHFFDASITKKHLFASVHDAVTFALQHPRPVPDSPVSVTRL
Chain of UniProt P04350 (P04350 whole entry, one chain of several): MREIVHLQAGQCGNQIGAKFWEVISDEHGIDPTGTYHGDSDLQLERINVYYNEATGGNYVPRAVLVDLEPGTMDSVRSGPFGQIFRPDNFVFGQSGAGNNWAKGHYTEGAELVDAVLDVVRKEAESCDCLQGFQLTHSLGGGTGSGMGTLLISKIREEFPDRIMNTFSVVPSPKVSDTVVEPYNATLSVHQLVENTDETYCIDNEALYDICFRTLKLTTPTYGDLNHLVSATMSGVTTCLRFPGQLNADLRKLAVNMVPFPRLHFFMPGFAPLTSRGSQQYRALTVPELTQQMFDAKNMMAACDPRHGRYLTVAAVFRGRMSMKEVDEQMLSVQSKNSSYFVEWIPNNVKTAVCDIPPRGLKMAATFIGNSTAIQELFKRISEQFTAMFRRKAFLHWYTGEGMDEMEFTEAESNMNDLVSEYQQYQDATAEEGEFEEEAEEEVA
Chain of UniProt O43169 (O43169 whole entry, one chain of several): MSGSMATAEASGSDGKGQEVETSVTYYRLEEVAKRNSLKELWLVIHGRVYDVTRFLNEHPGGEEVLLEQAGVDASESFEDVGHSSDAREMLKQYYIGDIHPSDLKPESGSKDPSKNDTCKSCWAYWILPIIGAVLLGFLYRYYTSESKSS
Chain of UniProt Q9H2U2 (Q9H2U2 whole entry, one chain of several): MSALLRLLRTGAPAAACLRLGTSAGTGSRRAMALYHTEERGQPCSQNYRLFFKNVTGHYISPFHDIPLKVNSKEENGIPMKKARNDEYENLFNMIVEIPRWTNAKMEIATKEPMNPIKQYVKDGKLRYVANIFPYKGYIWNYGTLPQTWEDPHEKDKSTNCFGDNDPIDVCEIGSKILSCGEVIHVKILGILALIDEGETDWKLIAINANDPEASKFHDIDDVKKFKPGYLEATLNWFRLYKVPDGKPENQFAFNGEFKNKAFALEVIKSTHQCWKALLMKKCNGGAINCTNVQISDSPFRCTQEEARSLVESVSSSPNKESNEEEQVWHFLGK
Chain of UniProt Q12857 (Q12857 whole entry, one chain of several): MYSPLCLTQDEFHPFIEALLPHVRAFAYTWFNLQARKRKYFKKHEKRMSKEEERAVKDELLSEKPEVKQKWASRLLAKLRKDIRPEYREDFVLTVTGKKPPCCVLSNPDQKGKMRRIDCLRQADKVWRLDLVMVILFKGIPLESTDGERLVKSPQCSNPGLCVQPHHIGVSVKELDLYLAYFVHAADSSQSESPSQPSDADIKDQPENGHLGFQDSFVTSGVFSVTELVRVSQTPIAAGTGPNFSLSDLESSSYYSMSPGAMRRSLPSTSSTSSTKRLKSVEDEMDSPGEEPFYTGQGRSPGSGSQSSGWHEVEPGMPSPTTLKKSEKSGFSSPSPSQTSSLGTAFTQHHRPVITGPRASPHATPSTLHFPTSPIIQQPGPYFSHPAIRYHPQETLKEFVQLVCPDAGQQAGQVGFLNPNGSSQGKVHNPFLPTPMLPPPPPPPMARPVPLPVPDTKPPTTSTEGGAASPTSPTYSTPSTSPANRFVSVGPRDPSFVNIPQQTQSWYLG
H3BUX2|J3KNF8|O43169 (UniProt O43169) was tested, and the NP40-soluble protein abundance was 0.877 ± 0.06.
F5H527|Q76I76 (UniProt Q76I76) showed an NP40-soluble protein abundance of 0.993 ± 0.03.
Work on M0R042|P04350 (UniProt P04350) yielded an NP40-soluble protein abundance of 1.02 ± 0.034.
PSMD12 (UniProt O00232) gave an NP40-soluble protein abundance of 0.863 ± 0.015.
With J3QTA6|Q9BRQ6 (UniProt Q9BRQ6) the NP40-soluble protein abundance was 0.897 ± 0.087.
MAN2B1 (UniProt O00754) was tested, and the NP40-soluble protein abundance was 0.957 ± 0.023.
G5E9V5|G5E9W7|P82650 (UniProt P82650) showed an NP40-soluble protein abundance of 0.892 ± 0.083.
Target I3L0W4|Q96F10 (UniProt Q96F10) has an NP40-soluble protein abundance of 0.962 ± 0.073.
With A0A0C4DGB9|Q9H2U2 (UniProt Q9H2U2) the NP40-soluble protein abundance was 0.953 ± 0.03.
In the case of “H3BPD5|P78549|P78549-2|P78549-3 (UniProt P78549)”, the NP40-soluble protein abundance is reported as 1.3 ± 0.1.
Work on “G3XAC1|Q9BXS9|Q9BXS9-3|Q9BXS9-7|A0A0C4DFT5|Q9BXS9-4|Q9BXS9-5 (UniProt Q9BXS9)” yielded an NP40-soluble protein abundance of 0.918 ± 0.073.
In the case of E5RG17|Q6P1N9 (UniProt Q6P1N9), the NP40-soluble protein abundance is reported as 0.965 ± 0.02.
“B1AKN5|B1AKN7|B1AKN8|Q12857|Q12857-3|Q12857-4|B1AKN6|S4R3K4|Q12857-2 (UniProt Q12857)” showed an NP40-soluble protein abundance of 1.12 ± 0.081.
Target “J3KP06|Q8WWI1|Q8WWI1-2|Q8WWI1-3|Q8WWI1-4 (UniProt Q8WWI1)” has an NP40-soluble protein abundance of 1.57 ± 0.067.
For K7ELH7|K7ENE2|Q8IVV7 (UniProt Q8IVV7), the NP40-soluble protein abundance was 1 ± 0.032.

Same assay, conditions: concentration: 6mM
In the case of G3V0I5|P49821|P49821-2 (UniProt P49821), the NP40-soluble protein abundance is reported as 0.94 ± 0.056.
Work on SETD1A (UniProt O15047) yielded an NP40-soluble protein abundance of 0.997 ± 0.044.
MYO1G (UniProt B0I1T2) was tested, and the NP40-soluble protein abundance was 3.19 ± 0.4.
For “H0YM92|J3KMZ9|P01130|P01130-5|H0YMD1|P01130-4 (UniProt P01130)”, the NP40-soluble protein abundance was 0.966 ± 0.029.
“A2ABJ5|O75955|A0A140T9R1 (UniProt O75955)” showed an NP40-soluble protein abundance of 0.925 ± 0.11.
DHX15 (UniProt O43143) gave an NP40-soluble protein abundance of 1.24 ± 0.1.
“F6S7C4|Q8NEM7|Q8NEM7-2|Q8NEM7-3|R4GND2 (UniProt Q8NEM7)” gave an NP40-soluble protein abundance of 1.12 ± 0.13.
I3L2M1|J3KNL2|Q8WYJ6 (UniProt Q8WYJ6) was tested, and the NP40-soluble protein abundance was 0.928 ± 0.033.
With G3XAG1|Q96ME7|Q96ME7-3 (UniProt Q96ME7) the NP40-soluble protein abundance was 1.71 ± 0.061.
Target B0QY89|Q9Y262 (UniProt Q9Y262) has an NP40-soluble protein abundance of 1.35 ± 0.072.
For UniProt O14776|O14776-2, the NP40-soluble protein abundance was 1.03 ± 0.021.
H3BSH7|Q969X6|Q969X6-3 (UniProt Q969X6) gave an NP40-soluble protein abundance of 1.425 ± 0.0083.
For “M0QZM1|M0R019|P52272|P52272-2 (UniProt P52272)”, the NP40-soluble protein abundance was 1.07 ± 0.014.
For J3KQ34|Q9H9Q2 (UniProt Q9H9Q2), the NP40-soluble protein abundance was 0.873 ± 0.093.
For B4DHE8|Q96DH6 (UniProt Q96DH6), the NP40-soluble protein abundance was 0.993 ± 0.08.
With E9PL53|J3KND1 (UniProt Q96ER3) the NP40-soluble protein abundance was 0.997 ± 0.019.
“C9J381|P20839|P20839-2|P20839-3|P20839-4|P20839-5|P20839-6|P20839-7 (UniProt P20839)” showed an NP40-soluble protein abundance of 0.695 ± 0.051.
NUDT21 (UniProt O43809) gave an NP40-soluble protein abundance of 2.25 ± 0.052.
In the case of UniProt O43865, the NP40-soluble protein abundance is reported as 0.973 ± 0.1.
A0A087X176|Q6ZRP7 (UniProt Q6ZRP7) showed an NP40-soluble protein abundance of 0.99 ± 0.029.
For E9PEN0|Q8WYH8|Q8WYH8-2 (UniProt Q8WYH8), the NP40-soluble protein abundance was 1.5 ± 0.16.
With H3BUX2|J3KNF8|O43169 (UniProt O43169) the NP40-soluble protein abundance was 0.865 ± 0.077.
For F5H527|Q76I76 (UniProt Q76I76), the NP40-soluble protein abundance was 0.997 ± 0.013.
In the case of M0R042|P04350 (UniProt P04350), the NP40-soluble protein abundance is reported as 0.934 ± 0.058.
PSMD12 (UniProt O00232) gave an NP40-soluble protein abundance of 0.843 ± 0.025.
Work on J3QTA6|Q9BRQ6 (UniProt Q9BRQ6) yielded an NP40-soluble protein abundance of 0.925 ± 0.13.
With MAN2B1 (UniProt O00754) the NP40-soluble protein abundance was 0.887 ± 0.057.
For G5E9V5|G5E9W7|P82650 (UniProt P82650), the NP40-soluble protein abundance was 0.907 ± 0.18.
I3L0W4|Q96F10 (UniProt Q96F10) was tested, and the NP40-soluble protein abundance was 0.963 ± 0.064.
In the case of A0A0C4DGB9|Q9H2U2 (UniProt Q9H2U2), the NP40-soluble protein abundance is reported as 0.93 ± 0.051.
“H3BPD5|P78549|P78549-2|P78549-3 (UniProt P78549)” showed an NP40-soluble protein abundance of 1.51 ± 0.2.
“G3XAC1|Q9BXS9|Q9BXS9-3|Q9BXS9-7|A0A0C4DFT5|Q9BXS9-4|Q9BXS9-5 (UniProt Q9BXS9)” was tested, and the NP40-soluble protein abundance was 0.885 ± 0.022.
E5RG17|Q6P1N9 (UniProt Q6P1N9) showed an NP40-soluble protein abundance of 0.963 ± 0.052.
“B1AKN5|B1AKN7|B1AKN8|Q12857|Q12857-3|Q12857-4|B1AKN6|S4R3K4|Q12857-2 (UniProt Q12857)” showed an NP40-soluble protein abundance of 1.21 ± 0.13.
For “J3KP06|Q8WWI1|Q8WWI1-2|Q8WWI1-3|Q8WWI1-4 (UniProt Q8WWI1)”, the NP40-soluble protein abundance was 1.65 ± 0.07.
K7ELH7|K7ENE2|Q8IVV7 (UniProt Q8IVV7) showed an NP40-soluble protein abundance of 0.867 ± 0.075.

Same assay, conditions: concentration: 8mM
For G3V0I5|P49821|P49821-2 (UniProt P49821), the NP40-soluble protein abundance was 0.962 ± 0.052.
With SETD1A (UniProt O15047) the NP40-soluble protein abundance was 0.969 ± 0.049.
In the case of MYO1G (UniProt B0I1T2), the NP40-soluble protein abundance is reported as 3.7 ± 0.64.
“H0YM92|J3KMZ9|P01130|P01130-5|H0YMD1|P01130-4 (UniProt P01130)” gave an NP40-soluble protein abundance of 0.9771 ± 0.0072.
With “A2ABJ5|O75955|A0A140T9R1 (UniProt O75955)” the NP40-soluble protein abundance was 0.931 ± 0.071.
With DHX15 (UniProt O43143) the NP40-soluble protein abundance was 1.33 ± 0.074.
For “F6S7C4|Q8NEM7|Q8NEM7-2|Q8NEM7-3|R4GND2 (UniProt Q8NEM7)”, the NP40-soluble protein abundance was 1.16 ± 0.093.
With I3L2M1|J3KNL2|Q8WYJ6 (UniProt Q8WYJ6) the NP40-soluble protein abundance was 0.932 ± 0.04.
With G3XAG1|Q96ME7|Q96ME7-3 (UniProt Q96ME7) the NP40-soluble protein abundance was 1.88 ± 0.046.
Work on B0QY89|Q9Y262 (UniProt Q9Y262) yielded an NP40-soluble protein abundance of 1.6 ± 0.1.
Target UniProt O14776|O14776-2 has an NP40-soluble protein abundance of 1.01 ± 0.024.
For H3BSH7|Q969X6|Q969X6-3 (UniProt Q969X6), the NP40-soluble protein abundance was 1.46 ± 0.084.
In the case of “M0QZM1|M0R019|P52272|P52272-2 (UniProt P52272)”, the NP40-soluble protein abundance is reported as 1.04 ± 0.019.
J3KQ34|Q9H9Q2 (UniProt Q9H9Q2) was tested, and the NP40-soluble protein abundance was 0.878 ± 0.032.
B4DHE8|Q96DH6 (UniProt Q96DH6) showed an NP40-soluble protein abundance of 0.983 ± 0.071.
In the case of E9PL53|J3KND1 (UniProt Q96ER3), the NP40-soluble protein abundance is reported as 0.9485 ± 0.0047.
“C9J381|P20839|P20839-2|P20839-3|P20839-4|P20839-5|P20839-6|P20839-7 (UniProt P20839)” was tested, and the NP40-soluble protein abundance was 0.61 ± 0.018.
For NUDT21 (UniProt O43809), the NP40-soluble protein abundance was 2.31 ± 0.1.
Target UniProt O43865 has an NP40-soluble protein abundance of 0.96 ± 0.081.
Target A0A087X176|Q6ZRP7 (UniProt Q6ZRP7) has an NP40-soluble protein abundance of 0.953 ± 0.026.
Work on E9PEN0|Q8WYH8|Q8WYH8-2 (UniProt Q8WYH8) yielded an NP40-soluble protein abundance of 1.85 ± 0.6.
H3BUX2|J3KNF8|O43169 (UniProt O43169) showed an NP40-soluble protein abundance of 0.815 ± 0.059.
F5H527|Q76I76 (UniProt Q76I76) showed an NP40-soluble protein abundance of 0.978 ± 0.037.
In the case of M0R042|P04350 (UniProt P04350), the NP40-soluble protein abundance is reported as 1.02 ± 0.018.
For PSMD12 (UniProt O00232), the NP40-soluble protein abundance was 0.898 ± 0.031.
For J3QTA6|Q9BRQ6 (UniProt Q9BRQ6), the NP40-soluble protein abundance was 0.918 ± 0.093.
For MAN2B1 (UniProt O00754), the NP40-soluble protein abundance was 0.917 ± 0.038.
For G5E9V5|G5E9W7|P82650 (UniProt P82650), the NP40-soluble protein abundance was 0.88 ± 0.11.
I3L0W4|Q96F10 (UniProt Q96F10) was tested, and the NP40-soluble protein abundance was 0.94 ± 0.025.
Work on A0A0C4DGB9|Q9H2U2 (UniProt Q9H2U2) yielded an NP40-soluble protein abundance of 0.952 ± 0.038.
For “H3BPD5|P78549|P78549-2|P78549-3 (UniProt P78549)”, the NP40-soluble protein abundance was 1.72 ± 0.19.
Work on “G3XAC1|Q9BXS9|Q9BXS9-3|Q9BXS9-7|A0A0C4DFT5|Q9BXS9-4|Q9BXS9-5 (UniProt Q9BXS9)” yielded an NP40-soluble protein abundance of 0.867 ± 0.074.
E5RG17|Q6P1N9 (UniProt Q6P1N9) showed an NP40-soluble protein abundance of 0.937 ± 0.019.
With “B1AKN5|B1AKN7|B1AKN8|Q12857|Q12857-3|Q12857-4|B1AKN6|S4R3K4|Q12857-2 (UniProt Q12857)” the NP40-soluble protein abundance was 0.995 ± 0.072.
“J3KP06|Q8WWI1|Q8WWI1-2|Q8WWI1-3|Q8WWI1-4 (UniProt Q8WWI1)” showed an NP40-soluble protein abundance of 1.77 ± 0.057.
K7ELH7|K7ENE2|Q8IVV7 (UniProt Q8IVV7) showed an NP40-soluble protein abundance of 0.931 ± 0.094.
